# Only some compounds are listed: those with a hit (about 5.3% of all), similar ones and a draw of the others.
# BAZ2B inh: qHTS Assay for Inhibitors of BAZ2B; Bromodomain adjacent to zinc finger domain protein 2B (Homo sapiens), Q9UIF8; AlphaScreen BAZ2B-H3K14Ac peptide displacement; Potency, µM (highest dose often 114 µM), for inactives: top-dose activity change, negative = inhibition, most hits filed as inhibitors; 360,000 compounds, 4.4% hits; also: potency is read from the fitted curve at half-maximal effect; % is scaled to controls: 0 for no effect and ±100 for the full control effect; nearly all actives have a fitted effect of over 60% in size
#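 BAZ2B 50 nM plus b-H3(5-23)K14Ac 50 nM, PBS pH 7.4/0.01% Tween-20, 30 min RT; compound added (max 110 uM), 30 min RT; streptavidin donor/Ni-chelate acceptor beads 10 ug/mL final, 20 min dark; AlphaScreen read.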
# TDP1 block: qHTS Assay for Inhibitors of Tyrosyl-DNA Phosphodiesterase (TDP1). Tyrosyl-DNA phosphodiesterase 1 (Homo sapiens), Q9NUW8. recombinant TDP1, AlphaScreen DNA substrate cleavage. Potency, µM (highest dose often 130 µM), for the others: at the highest dose activity change, negative = inhibition, actives largely listed as inhibitors. 350,000 compounds, 0.28% hits; also: potency is read from the fitted curve at half-maximal effect; % is scaled to controls: 0 for no effect and ±100 for the full control effect; nearly all actives have a fitted effect of over 40% in size
#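 AlphaScreen read-out: signal falls as enzyme removes the 3' tyrosine-FITC from a 5'-biotinylated DNA oligo (15 nM, 5 min, RT). Enzyme was E. coli-made recombinant Tdp1 at 1 nM, exposed to compound for 15 min beforehand; beads 10 ug/ml, 10 min.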
# JMJD2A Tudor: qHTS Assay for Inhibitors of JMJD2A-Tudor Domain; Lysine-specific demethylase 4A (Homo sapiens), O75164; AlphaScreen JMJD2A-Tudor / H3K4me3 peptide binding; Potency, µM (titrated, usually from 114 µM), inactives show at the top dose activity change, negative = inhibition, actives largely listed as inhibitors; 390,000 compounds, 4.4% hits; AID 504339, 2011; also: potency is read from the fitted curve at half-maximal effect; % is scaled to controls: 0 for no effect and ±100 for the full control effect; nearly all actives have a fitted effect of over 50% in size
# Target sequence (O75164 whole entry, looked up, the tested form may be a part): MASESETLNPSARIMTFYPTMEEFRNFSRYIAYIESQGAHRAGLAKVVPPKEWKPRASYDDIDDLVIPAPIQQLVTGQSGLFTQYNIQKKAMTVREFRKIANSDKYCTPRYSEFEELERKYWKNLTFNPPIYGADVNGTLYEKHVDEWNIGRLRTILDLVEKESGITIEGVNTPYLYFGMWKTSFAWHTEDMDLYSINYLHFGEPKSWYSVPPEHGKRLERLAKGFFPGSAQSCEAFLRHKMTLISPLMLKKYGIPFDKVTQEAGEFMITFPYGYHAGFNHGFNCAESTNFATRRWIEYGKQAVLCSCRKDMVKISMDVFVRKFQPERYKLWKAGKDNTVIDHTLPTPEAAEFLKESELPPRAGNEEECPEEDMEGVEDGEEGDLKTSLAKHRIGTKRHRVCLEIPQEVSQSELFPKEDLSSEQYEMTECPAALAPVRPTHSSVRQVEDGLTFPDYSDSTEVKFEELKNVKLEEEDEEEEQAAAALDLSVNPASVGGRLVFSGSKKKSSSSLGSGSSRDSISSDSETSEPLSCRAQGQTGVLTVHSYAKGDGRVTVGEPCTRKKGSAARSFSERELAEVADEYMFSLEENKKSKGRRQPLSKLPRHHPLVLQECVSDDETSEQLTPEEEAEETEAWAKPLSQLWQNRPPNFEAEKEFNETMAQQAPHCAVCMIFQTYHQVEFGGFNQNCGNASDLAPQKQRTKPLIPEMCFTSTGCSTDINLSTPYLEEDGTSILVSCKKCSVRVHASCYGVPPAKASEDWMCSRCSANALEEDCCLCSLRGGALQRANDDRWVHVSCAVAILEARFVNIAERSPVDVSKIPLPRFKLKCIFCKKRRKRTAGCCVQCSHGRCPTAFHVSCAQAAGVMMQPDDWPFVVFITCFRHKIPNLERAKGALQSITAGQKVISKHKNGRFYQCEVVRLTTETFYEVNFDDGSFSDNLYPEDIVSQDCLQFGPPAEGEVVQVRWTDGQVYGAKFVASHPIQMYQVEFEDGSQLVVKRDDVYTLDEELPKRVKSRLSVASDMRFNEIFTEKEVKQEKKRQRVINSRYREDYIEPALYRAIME
# HP1b chromo inh: HTS for Inhibitors of HP1-beta Chromodomain Interactions with Methylated Histone Tails | Chromobox protein homolog 1 (Homo sapiens), P83916 | AlphaScreen HP1-beta / biotin-H3K9me3 peptide binding | Potency, µM (titrated, usually from 114 µM), inactives show top-dose activity change, negative = inhibition, hits mostly inhibitors | 390,000 compounds, 0.56% hits | AID 540317, 2011; also: potency is read from the fitted curve at half-maximal effect; nearly all actives have a fitted effect of over 70% in size
#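 Compound inhibition of the preformed complex between 50 nM HP1-beta and 50 nM biotinylated H3K9me3 peptide was read by AlphaScreen. Buffer was PBS pH 7.4 with 0.01% Tween-20. Incubations ran 30 min at room temperature, with 10 ug/mL donor/acceptor beads.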
# Six1-Eya2 blk: qHTS Assay for Inhibitors of the Six1/Eya2 Interaction. AlphaScreen GST-Six1/His-Eya2 binding, biochemical; stronger effect = lower value. AID 651725, 2012. 360,000 compounds, 0.56% hits. activity change, % (concentration not given with the values); in the data active = activity change below about -65%; inconclusive = mostly about -30% to -63%; also: % is scaled to controls: 0 for no effect and ±100 for the full control effect
#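 GST-Six1 + His-Eya2 (5X stock: 250/500 nM); Tris pH 8.0, 300 mM NaCl, 0.05% BSA, 0.02% Tween 20; GSH donor/Ni acceptor beads; 1 h 37 °C dark; AlphaScreen readout.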
# CtBP-E1A blk: qHTS Assay for Inhibitors of the CtBP/E1A Interaction; CtBP / adenovirus E1A interaction (AlphaScreen); AlphaScreen GST-E1A/His-CtBP binding, 1536-well; stronger effect = lower value; activity change, % (test concentration not listed); 340,000 compounds, 0.49% hits; AID 651724, 2012; in the data active = activity change below about -65%; inconclusive = mostly about -30% to -63%; also: % is scaled to controls: 0 for no effect and ±100 for the full control effect
#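 Steps: dispense buffer (Tris pH 8.0, NaCl 300 mM, TCEP 1 mM, BSA, Tween 20); add 5X protein mix (GST-E1A, His-CtBP, 125 nM each); pin 23 nL compound; 2 h at 37 °C, dark; add 5X beads (50 ug/mL); 1 h; read.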
# * marks the source's active call; other numbers are inactive results; ? = inconclusive; . = not tested or not shown; [ ] = dose if it differs, or a comment. Unless noted, calls follow the shape of the dose curve; as a rule, active = well fitted inhibition curve with a large enough effect; inconclusive = small, poorly fitted or top-dose-only effect; inactive = no such curve, though single readings can be large or run the other way.
SMILES,BAZ2B inh,TDP1 block,JMJD2A Tudor,HP1b chromo inh,Six1-Eya2 blk,CtBP-E1A blk
Cc1cc(C)n2nc(C(=O)OCC(=O)c3cc(C)n(CC4CCCO4)c3C)nc2n1 (stereo unspecified),-20%,0%,-16%,13%,-6,3
Cc1cc2nn(-c3ccc(F)cc3)nc2cc1NC(=O)c1cccc([N+](=O)[O-])c1C,-14%,-1%,0%,34%,.,.
C/C(=N\O)C(C)/[N+]([O-])=C/c1nc(C)c(C)n1O (stereo unspecified),.,.,7.1µM*,5%,?,-21
COc1cc(NC(=O)C(OC(=O)CNC(=O)c2ccccc2)c2ccccc2)cc(OC)c1 (stereo unspecified),.,0%,-12%,.,.,.
Nc1ccc(C(=O)Nc2ccc(Nc3ccncc3)cc2)cc1,11%,-1%,-25%,14%,11,.
CCc1ccccc1NC(=O)c1cc(S(=O)(=O)N2CCCC2)cn1C,-11%,-1%,-22%,29%,.,.
O=C(c1ccccc1)N1CCN(C(=O)c2ccc([N+](=O)[O-])cc2)CC1,-4%,0%,3%,29%,5,4
NNC(=O)c1cncn1-c1ccc(F)cc1,50µM*,-1%,?,57%,16,-14
COC(=O)c1cc(NC2c3ccccc3C(=O)N2Cc2ccco2)cc(C(=O)OC)c1 (stereo unspecified),-3%,3%,-10%,25%,6,4
CCC(Cc1ccccc1)NC(=O)/C=C/c1ccco1 (stereo unspecified),-5%,.,-22%,5%,-16,2
CCOc1cc(/C=C(\C#N)C(=O)Nc2cccc(C(=O)O)c2)ccc1OCc1ccc(Br)cc1,56µM*,14µM*,?,?,-8,-9
O=C(NCCc1ccccc1)c1ccc(CSc2nc3cccnc3n2Cc2ccccc2F)cc1,14µM*,7%,5.6µM*,25µM*,.,.
O=C1CCC=C1C(O)c1ccc2c(c1)OCO2 (stereo unspecified),.,4%,.,.,.,.
COc1ccc(-c2nnc3sc(C(C)N4C(=O)c5ccccc5C4=O)nn23)cc1 (stereo unspecified),-6%,-5%,18µM*,0%,-5,-8
CCOC(=O)C1CCC(CN(Cc2ccc(OC)cc2)S(=O)(=O)c2ccc(F)c(C(=O)Nc3c(C)cccc3C)c2)CC1 (stereo unspecified),0%,5%,-21%,26%,.,.
CCc1ccccc1NC(=O)Cn1nc(CC)n2c(cc3sccc32)c1=O,-1%,-4%,-8%,22%,.,.
CCOC(=O)CCc1c(C)nc(SCC(=O)O)c(C#N)c1C,9%,-2%,25µM*,11%,3,-1
Nc1nc2c(ncn2C2CCCC2)c(=O)[nH]1,.,.,-18%,7%[57 µM],-26,-24
CCOC(=O)C1=C(C)N=c2s/c(=C\c3ccc(OCC(=O)O)cc3)c(=O)n2C1c1ccc(Cl)cc1 (stereo unspecified),7.9µM*,.,20µM*,40µM*,3,-2
O=C(N/N=C/c1ccccc1F)c1cc2c(ccc3ccccc32)o1,?,8.9µM*,?,29%,4,6
O=C(CSc1ncnc2nc[nH]c12)c1ccc2ccccc2c1,-22%,3%,79µM*,17%,-13,-6
Cc1cc(=O)[nH]c2[nH][nH]c(=O)c12,.,.,6.3µM*,8%,-5,1
O=C(Nc1cccc(S(=O)(=O)NC2=NCCCCC2)c1)C1COc2ccccc2O1 (stereo unspecified),56µM*,.,?,-16%,0,3
Cc1ccc(NC(=O)CCc2ccccc2)cc1C,.,.,.,.,10,-1
Cc1ccc(Cl)cc1N1CCN(S(=O)(=O)c2ccc3oc(=O)c4ncn(C)c4c3c2)CC1,3%,2%,7%,39%,.,.
SMILES,BAZ2B inh,TDP1 block,JMJD2A Tudor,HP1b chromo inh,Six1-Eya2 blk,CtBP-E1A blk
CC(C)CC(NS(=O)(=O)OCC(Cl)(Cl)Cl)c1ccccc1 (stereo unspecified),4%,.,40µM*,-9%,9,18
COc1ccc(OC)c(C2CC(=O)c3c([nH]c(C(=O)OCC4CCCO4)c3C)C2)c1 (stereo unspecified),?,5%,-35%,15%,-14,-3
COc1ccc(-c2cc(C(=O)Nc3cccc(O)c3)on2)cc1OC,?,10%,?,-9%,.,.
CSc1nc2ccccc2n1CC(=O)Nc1ccccc1,19%,2%,-10%,24%,5,0
Cc1ccc(S(=O)(=O)NC(=O)NN2CCCCCC2)cc1,?,3%,56µM*,18%,-11,-9
COc1ccc(Cn2ccnc2SCC(=O)Nc2ccc3c(c2)OCCO3)cc1,-39%,5%,-31%,4%[57 µM],.,.
C=CCn1c(-c2ccccc2)n[nH]c1=S,46%,0%,?,-12%,-2,-1
COc1ccc(CNCCNC(=O)c2cccs2)c(OC)c1OC,56µM*,-3%,22µM*,-22%,7,-6
COc1cccc(NC(=O)CN(C)C(C)C(=O)N2CCCCC2)c1 (stereo unspecified),.,3%,0.32µM*,?,-10,-23
COc1cccc(OC)c1OC(=O)C1CC(=O)N(c2ccc3c(c2)OCCO3)C1 (stereo unspecified),.,?,56µM*,-35%,-11,3
O=C(CCc1ccccc1)Nc1ncnc2c1C(c1ccccc1)c1c(ccc3ccccc13)O2 (stereo unspecified),.,.,-35%,.,.,.
Cc1ccccc1CSc1ncc(Cl)c(C(=O)Nc2nc3ccc(F)cc3s2)n1,1%,5%,-17%,8%,.,.
CCOC(=O)c1c(NC(=O)c2cc(=O)c3c(C)cc(C)cc3o2)sc(C)c1C,-1%,1%,0%,50%,.,.
COc1ccc(NC(=O)CSc2nnc(Cc3cccn3C)n2-c2ccc(OC)cc2)cc1,50µM*,11%,-20%,18%,-8,-4
CC(NC(=O)C1CCN(S(=O)(=O)c2ccc3c(c2)oc(=O)n3C)CC1)c1ccccc1 (stereo unspecified),-3%,1%,-23%,20%,.,.
CS(=O)(=O)c1ccc(C(=O)Nc2ccc(N3CCCC3)cc2)c(Cl)c1,-12%,-2%,-17%,-10%,-4,-2
CNCCOc1ccccc1-c1ccccc1,?,-6%,3.5µM*,-58%,8,-1
Ic1ccc(N2CCN(Cc3c[nH]c4ncccc34)CC2)cc1,50µM*,-11%[56.1 µM],89µM*,3%,-13,-20
COc1cc(/C=C(\C#N)C(=O)NC(C)C)ccc1OCc1ccc(C(=O)O)cc1,-14%,.,-16%,-6%,-1,-73*

# Compound activity as filed in PubChem.
